Bioassay records as filed in PubChem.
Only some compounds are listed: those with a hit (about 4.5% of all), similar ones and a draw of the others.
ssDAF-12 act – activators of S. stercoralis DAF-12 nuclear receptor. HEK293 ssDAF-12/GRIP1 lit1-tk-luc reporter, luminescence; % of 3 µM dafachronic acid response. activation, % at 6.8 µM. hit rate 1% among 370,000;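 active = activation above the mean over all tested compounds plus 3 SD, cut at about 0.9% in these data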
FXN GAA850 act – frataxin GAA850 promoter activation; HEK293 lucGAA850 FXN promoter luciferase reporter, 24 h; percent of 10 µM SAHA response; activation, % at 6 µM; hit rate 0.56% among 360,000;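 active = activation above the average of all compounds screened plus 3 SD, cutoff fixed separately per campaign, cut at about 7.5% in these data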
hgDAF12 agonist – hgDAF-12 agonism, primary luciferase screen. activation, % at 6.8 µM. AID 687014. hit rate 1.8% among 370,000. HEK293 GAL4-hgDAF12 UAS-luciferase reporter, agonist luminescence; normalized to butyrate control;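 active = activation above a cutoff set at the mean of all screened compounds plus 3 SD, cut at about 10% in these data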
DAX1 inh-1 – DAX1 (NR0B1) inhibition, primary screen | HEK293T StAR-luciferase reporter, SF-1/DAX-1 repression relief | inhibition, % at 6.8 µM | hit rate 1.1% among 370,000;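 active = inhibition above the mean over all tested compounds plus 3 SD, cut at about 3.6% in these data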;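 note: higher inhibition means more luminescence from relief of DAX-1 repression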
DAX1 inh-2 – NR0B1 (DAX1) inhibition; hit rate 0.99% among 340,000; inhibition, % at 6.75 µM; P51843; HEK293 Gal4-DAX1 luciferase reporter, luminescence; AID 504766;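 active = inhibition above the mean over all tested compounds plus 3 SD, cut at about 4.2% in these data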;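 note: inhibition shows as a rise in luminescence from relieved DAX1 repression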
hcDAF-12 act – H. contortus DAF-12 activation, primary screen; HEK293 hcDAF-12 lit1-tk-luc reporter, luminescence; 0% DMSO, 100% Δ7-dafachronic acid; activation, % at 6.8 µM; hit rate 1.4% among 370,000;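 active = activation above the mean of all tested compounds plus 3 SD, cut at about 5.5% in these data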
LXR ag – counter-screen for hcDAF-12 agonists: agonists of human LXR-beta | AID 743027 | shares compounds with hcDAF-12 act | HEK293 Gal4-LXR tk-luc reporter, luminescence, 24 h; normalized: DMSO 0%, positive control 100% | 3,400 tested, under 10 active | activation, % at 6.8 µM;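 active = mean percent activation of the reporter above a cutoff set as the average over tested compounds plus their standard deviation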
Target sequence (P55055 whole entry, looked up, the tested form may be a part): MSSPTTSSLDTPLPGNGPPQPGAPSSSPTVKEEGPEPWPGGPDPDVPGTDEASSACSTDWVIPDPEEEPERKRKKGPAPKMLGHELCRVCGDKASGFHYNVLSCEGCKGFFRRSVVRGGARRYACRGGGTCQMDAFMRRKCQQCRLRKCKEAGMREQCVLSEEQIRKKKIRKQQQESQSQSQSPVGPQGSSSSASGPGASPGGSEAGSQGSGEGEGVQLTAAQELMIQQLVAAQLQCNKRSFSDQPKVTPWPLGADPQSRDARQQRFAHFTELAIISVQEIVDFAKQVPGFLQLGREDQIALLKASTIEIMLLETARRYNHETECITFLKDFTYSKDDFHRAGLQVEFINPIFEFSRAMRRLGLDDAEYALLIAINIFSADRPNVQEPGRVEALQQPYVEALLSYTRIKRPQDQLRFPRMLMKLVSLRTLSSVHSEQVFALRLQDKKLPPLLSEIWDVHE
hcDAF12 conf – hcDAF-12 agonism, confirmation assay | shares compounds with hcDAF-12 act | hit rate 61% among 3,400 | activation, % at 6.8 µM | HEK293 hcDAF-12 lit1-tk-luc reporter, luminescence; % of Δ7-dafachronic acid response | AID 743032;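 active = mean activation across triplicate tests above the threshold derived from the earlier primary screen, cut at about 5.5% in these data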
A number is an active result; 0 = inactive; - = not tested or not shown.

SMILES	ssDAF-12 act	FXN GAA850 act	hgDAF12 agonist	DAX1 inh-1	DAX1 inh-2	hcDAF-12 act	LXR ag	hcDAF12 conf
CC(C)CCNC(=O)C(=O)NCCC1=CCCCC1	0	0	0	0	0	6.7	0	0
CCCCNS(=O)(=O)/C=C/c1ccccc1CCNC(=O)OC(C)(C)C	0	-	0	0	-	0	-	-
O=C(NN=Cc1cccc(OCc2ccccc2)c1)c1cc(-c2ccc(Cl)cc2)n[nH]1	0	-	0	0	-	0	-	-
CCCCCC[C@@H](CC)CN(C(=O)Oc1ccccc1)c1ccccc1	0	-	0	0	-	0	-	-
Cc1cc(NC(=O)c2cnn3cccnc23)no1	0	0	0	0	0	0	-	-
Fc1ccc(Cn2ccc3ccc(-c4ccc5ccn(Cc6ccccc6)c5c4)cc32)cc1	0	-	0	0	-	0	-	-
COc1cc(CNc2ccc(N3CCCC3)cc2)ccc1OCc1ccccc1	0	0	0	0	0	7.7	0	5.9
CCCN1C(=O)c2n[nH]c(C)c2C1c1ccc2c(c1)OCO2 (configuration not stated)	0	-	0	0	-	0	-	-
CN(C)c1nc(C(=O)Nc2ccccc2)nc(N(C)C)n1	0	0	0	0	0	6.7	0	0
O=C(NCCc1ccc(F)cc1)c1cc2ccccn2n1	0	-	0	0	-	0	-	-
CC(NC(=O)COc1ccccc1-c1ccccc1)c1ccccc1 (configuration not stated)	0	0	0	0	0	0	-	-
Brc1ccc(-c2nc(-c3ccccn3)no2)o1	0	0	0	0	0	8.0	0	10.8
C/C(CC(=O)Nc1cc(C)cc(C)c1)=N\NC(=O)c1ccccn1	0	0	11	0	0	7.4	0	0
CCC(=O)Nc1ccc2c(c1)OCCO2	0	0	0	0	0	0	-	-
CCCC(=O)Nc1nc2ccc(NC(=O)c3ccccc3F)cc2s1	0	0	0	0	0	0	-	-
O=C(NC(=S)Nc1ccc(Cl)cc1)c1ccccc1	0	0	12.9	0	0	8.0	0	0
O=C(c1ccc(C(=O)N2CCCc3ccccc32)s1)N1CCCc2ccccc21	0	0	0	0	0	0	-	-
O=C(Nc1ccc2c(c1)OCCO2)c1cccc(C(=O)Nc2ccc3c(c2)OCCO3)c1	0	0	0	0	0	0	-	-
CC(C)CN1C(=O)C[C@]2(C(=O)N(C)c3ccc(NS(=O)(=O)C4CCCCC4)cc32)C1c1ccccc1 (some centres not stated)	0	-	0	0	-	0	-	-
C=CCSc1cc(C)nc2c(-c3ccccc3)cnn12	2.9	0	12.3	0	4.9	12.0	0	6.9
Cc1ccc2nc(-c3cc(-c4ccccc4)no3)cn2c1	0	0	12	0	0	8.1	0	0
O=C(NCc1ccccn1)c1ccc(Cl)c(S(=O)(=O)N2CCCCC2)c1	0	0	0	0	0	0	-	-
COc1cc2c(cc1NC(=O)C(C)OC(=O)C1CC(=O)N(Cc3ccco3)C1)oc1ccccc12 (configuration not stated)	1.5	0	0	0	0	8.8	0	8.0
C=C(C)Cn1c(SCC)nc2ccccc2c1=O	0	0	0	0	0	0	-	-
Clc1ccc(-c2nc3c4ccccc4ccn3c2CC2CCCCC2)cc1	1.6	-	0	0	-	6.7	0	6.7
SMILES	ssDAF-12 act	FXN GAA850 act	hgDAF12 agonist	DAX1 inh-1	DAX1 inh-2	hcDAF-12 act	LXR ag	hcDAF12 conf
O=C(CCc1nnc(Cc2c[nH]c3ccccc23)o1)NCCC1CCCCO1 (configuration not stated)	0	0	0	0	0	6.8	0	0
O=C(/C=C/c1cnc2ccccc2n1)NC12CC3CC(CC(C3)C1)C2	0	0	0	0	0	11.1	0	10.4
Cn1c(O)c(N=Nc2ccccc2[N+](=O)[O-])c2ccccc21	2.6	0	11.5	0	0	11.3	0	9.0
Cc1cc(NCCCn2ccnc2)n2ncc(-c3ccc(Cl)cc3)c2n1	1.7	0	18.6	3.8	0	15.0	0	18.8
Clc1ccc(C2Nc3cccc4cccc(c34)N2)cc1	0	0	0	0	0	0	-	-
COC(=O)c1ccc2c(C(C)c3ccccc3O)c[nH]c2c1 (configuration not stated)	0	-	0	0	-	0	-	-
Cc1ccc(C2NC(=O)c3c(sc(C)c3C)N2)c(O)c1 (configuration not stated)	1.0	0	0	0	0	9.0	0	8.4
Nn1c(SCC(=O)Nc2ccc(OCc3ccccc3)cc2)nnc1-c1cc(-c2ccccc2)n[nH]1	0	-	0	0	-	0	-	-
O=C(c1ccc(Cl)cc1)c1cnc(-c2ccc(Cl)cc2)s1	0	0	0	0	0	0	-	-
c1ccc(N2CC3COc4ccccc4C3=N2)cc1 (configuration not stated)	2.8	0	20	3.9	0	16	0	14
COc1ccc(CCN(C)C(=O)c2ccc(S(=O)(=O)Nc3ccccc3C)cc2)cc1OC	0	-	0	0	-	0	-	-
O=C(Cc1ccccc1)c1nc2ccccc2s1	0	0	0	0	0	0	-	-
COc1ccc(-c2cc(C(=O)N3CCN(C(c4ccccc4)c4ccccc4)CC3)no2)cc1	-	0	-	-	0	-	-	-
CCn1c(SCC(=O)N2CCCCC2)nc2c([nH]c3ccccc32)c1=O	0	0	0	0	0	0	-	-
O=C(CCN1CCCC1)Nc1cccc(Br)c1	0	0	0	0	0	0	-	-
CCCn1c2ccc(C)cc2c2nnc(SCCN3CCCCC3)nc21	0	0	0	0	0	9.3	0	0
COc1ccccc1-c1nnc(-c2ccc(C)cc2)o1	0	0	11	0	8.4	8.0	0	8.5
Cc1cccc(-c2nnc(SCC(=O)N3CCOCC3)o2)c1	0	0	0	0	0	6.8	0	0
O=C(/C=C/c1ccccc1)NC1CC2CCC1C2 (configuration not stated)	0	0	0	0	0	0	-	-
Cc1ccccc1-c1nc(-c2ccccn2)no1	0	0	0	0	0	0	-	-
CCS(=O)(=O)N1CCN(c2ccc([N+](=O)[O-])c(NC(C)c3ccccc3)c2)CC1 (configuration not stated)	0	0	0	0	0	0	-	-
